Assay [1] in a line: ATG_GRE_CIS: Attagene CIS-FACTORIAL HepG2 Assay for human Glucocorticoid Response Elements (GRE) (AID 2282947). Particulars: HepG2 GRE cis-reporter, Attagene multiplex mRNA; actives raise or lower the signal. An outline of the steps:
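Following 24 h chemical exposure of transiently transfected HepG2 cells, total RNA was reverse-transcribed and reporter cDNA amplified, fluorescently labelled and sized by capillary electrophoresis. Signal gain or loss was fitted relative to DMSO vehicle.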

Assay [2] can be described thus: ATG_ISRE_CIS: Attagene CIS-FACTORIAL HepG2 Assay for human Interferon Regulatory Factor 1 (IRF1) binding to an Interferon-Stimulated Response Element (ISRE) (AID 2282948). Particulars: HepG2 ISRE cis-reporter (Attagene), mRNA transcription readout; actives raise or lower the signal. In short, it runs like this: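 Transiently transfected HepG2 cells carrying cis-element reporter units, dosed 24 hours. Reporter mRNA quantified by RT-PCR, fluorescent primer extension, HpaI digestion and capillary electrophoresis. Bidirectional fitting relative to DMSO.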

Assay [3] in a line: ATG_M_32_CIS: Attagene CIS-FACTORIAL HepG2 Assay for M32 Transcription Factor (Internal Marker) (AID 2282949).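 Note: background control marker of the multiplexed CIS panel rather than a real target.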 The following applies: HepG2 Attagene cis-factorial M32 reporter, mRNA; actives raise or lower the signal. An outline of the steps: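 HepG2 cells transiently transfected with multiplexed cis-regulated reporter units, dosed 24 h. Reporter mRNA quantified by RT-PCR, 6-FAM labelling, HpaI digestion and capillary electrophoresis; bidirectional fit vs DMSO.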

The nature of assay [4]: ATG_M_06_CIS: Attagene CIS-FACTORIAL HepG2 Assay for M06 Transcription Factor (Internal Marker) (AID 2282950). The following applies: HepG2 Attagene CIS-FACTORIAL M06 internal marker reporter; actives raise or lower the signal. In short, it runs like this:
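Fluorescence-labelled RT-PCR products from cis-promoter reporter units, cut with HpaI and resolved by capillary electrophoresis, give the signal. Cells are human HepG2, dosed for 24 h. Serves as background control, fitted relative to DMSO.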

Assay [5] has as its target Hypoxia-inducible factor 1-alpha (Homo sapiens) (UniProt Q16665). Nature of the assay: ATG_HIF1a_CIS: Attagene CIS-FACTORIAL HepG2 Assay for human Hypoxia Inducible Factor 1 (HIF1A) (AID 2282951). Particulars: HepG2 Attagene cis-factorial HIF1a reporter transcription; actives raise or lower the signal. An outline of the steps:
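Transient MRTU transfection of human HepG2 liver cells, 24 h compound treatment, then total RNA isolation, oligo(dT) reverse transcription, PCR amplification, fluorescent labelling and capillary electrophoresis of reporter fragments. Gain or loss relative to DMSO.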

Assay [6] has as its target Hepatocyte nuclear factor 6 (Homo sapiens) (UniProt Q9UBC0). In words: ATG_HNF6_CIS: Attagene CIS-FACTORIAL HepG2 Assay for human Hepatocyte Nuclear Factor 6 (HNF6) (AID 2282952). The following applies: HepG2 Attagene cis-factorial HNF6 reporter transcription; actives raise or lower the signal. In short, it runs like this:
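HepG2, transient MRTU transfection (cis promoters); 24 h chemical exposure; total RNA → oligo(dT) RT → PCR → 6-FAM labelling → HpaI cut → CE; bidirectional fit vs DMSO.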

In assay [7] the target is Heat shock factor protein 1 (Homo sapiens) (UniProt Q00613). Nature of the assay: ATG_HSE_CIS: Attagene CIS-FACTORIAL HepG2 Assay for human Heat Shock Transcription Factor 1 (HSE) (AID 2282953). The following applies: HepG2 HSE cis-reporter, Attagene RNA transcription; actives raise or lower the signal. In short, it runs like this:
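After a 24 h incubation with test chemical, transfected HepG2 cells were harvested for RNA; reporter transcripts were measured by RT-PCR and capillary electrophoresis. Values reflect gain or loss of signal relative to DMSO.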

Assay [8] in a line: ATG_PXRE_CIS: Attagene CIS-FACTORIAL HepG2 Assay for human Pregnane X Receptor Element (PXRE) (AID 2282957). The following applies: HepG2 Attagene CIS-FACTORIAL PXRE reporter, mRNA; actives raise or lower the signal. In short, it runs like this:
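Transfect HepG2 with MRTUs (cis promoter elements); dose chemical, incubate 24 h; isolate RNA, RT with oligo(dT), PCR, 6-FAM label, HpaI cut, CE. Gain/loss fit vs DMSO.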

Assay [9] in a line: ATG_PPRE_CIS: Attagene CIS-FACTORIAL HepG2 Assay for human Peroxisome Proliferator-activated Response Element (PPRE) (AID 2282958). The following applies: HepG2 PPRE cis-element reporter, Attagene transcription factor profiling; actives raise or lower the signal. An outline of the steps: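 HepG2, transient MRTU transfection (cis promoter elements, endogenous TFs). 24 h dosing. RNA → oligo(dT) RT → PCR → 6-FAM primer extension → HpaI digest → CE. Bidirectional fit vs DMSO.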

Assay [10] is described as follows: ATG_RORE_CIS: Attagene CIS-FACTORIAL HepG2 Assay for human RAR-related Orphan Receptor Element (RORE) (AID 2282959). Particulars: HepG2 Attagene cis-factorial RORE reporter, mRNA; actives raise or lower the signal. In short, it runs like this: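 Transient MRTU transfection of human HepG2 liver cells (FuGene 6); 24 h compound exposure; TriZol RNA, oligo(dT) RT, PCR, FAM labeling, HpaI cut, CE fragment analysis. DMSO = negative control/baseline.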

Assay [11] can be described thus: ATG_Sox_CIS: Attagene CIS-FACTORIAL HepG2 Assay for human SRY-box transcription factor (SOX) (AID 2282960). The following applies: HepG2 Attagene cis-factorial SOX reporter, mRNA; actives raise or lower the signal. In short, it runs like this:
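Endogenous factor activity in human liver HepG2 cells carrying transfected cis-regulated reporter units. RNA taken 24 h post-dose, reverse-transcribed, PCR-amplified and sized by capillary electrophoresis. Gain or loss of signal fitted relative to DMSO.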

Assay [12] concerns the target Transcription factor Sp1 (Homo sapiens) (UniProt P08047). Nature of the assay: ATG_Sp1_CIS: Attagene CIS-FACTORIAL HepG2 Assay for human Specificity Protein 1 (Sp1) (AID 2282961). Particulars: HepG2 Sp1 cis-reporter transcription, actives raise or lower the signal. In short, it runs like this:
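Transient MRTU-transfected HepG2, 24 h compound exposure. Total RNA → oligo(dT) RT → PCR of reporter → 6-FAM primer extension → HpaI digest → CE. Endpoint fitted both directions vs DMSO.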

Assay [13] in a line: ATG_SREBP_CIS: Attagene CIS-FACTORIAL HepG2 Assay for human Sterol Regulatory Element Binding (SREBP) (AID 2282962). Particulars: HepG2 Attagene cis-factorial SREBP reporter, mRNA; actives raise or lower the signal. In short, it runs like this: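 HepG2 cells transiently transfected with multiplexed cis-promoter reporter units sensing endogenous transcription factors; reporter mRNA measured 24 h after dosing by RT-PCR, 6-FAM labeling, HpaI digestion and capillary electrophoresis. Bidirectional fit versus DMSO.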

Assay [14] concerns the target Signal transducer and activator of transcription 3 (Homo sapiens) (UniProt P40763). In words: ATG_STAT3_CIS: Attagene CIS-FACTORIAL HepG2 Assay for human Signal Transducer and Activator of Transcription 3 (STAT3) (AID 2282963). The following applies: HepG2, Attagene cis-factorial STAT3 reporter transcription; actives raise or lower the signal. In short, it runs like this:
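Transcript-level reporter assay. HepG2 transient MRTU transfection, 24 h exposure, fluorescence detection after RT-PCR and CE; DMSO baseline.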

Assay [15] in a line: ATG_TA_CIS: Attagene CIS-FACTORIAL HepG2 Assay for human TA Basal Promoter (AID 2282964). Particulars: HepG2 Attagene CIS-factorial TA basal promoter reporter; actives raise or lower the signal. In short, it runs like this: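 Multiplexed mRNA reporter assay, HepG2, 24 h. Reporter cDNA amplified, 6-FAM primer-extended, HpaI-cut, CE-sized; DMSO = negative control and baseline.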

Assay [16] in a line: ATG_TCF_b_cat_CIS: Attagene CIS-FACTORIAL HepG2 Assay for human T-Cell-Factor with beta-catenin (TCF/b-cat) (AID 2282965). Particulars: HepG2 TCF/beta-catenin cis-reporter transcription, actives raise or lower the signal. In short, it runs like this:
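Using capillary electrophoresis as the read-out, labelled reporter cDNA fragments from transiently transfected HepG2 were sized and quantified. Exposure lasted 24 hours; activity in either direction was referenced to DMSO.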

Assay [17] is described as follows: ATG_MRE_CIS: Attagene CIS-FACTORIAL HepG2 Assay for human Metal Responsive Element (MRE) (AID 2282954). Particulars: HepG2 MRE cis-reporter transcription, Attagene multiplex; actives raise or lower the signal. In short, it runs like this:
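Step one: transfect HepG2 with cis-regulated reporter units. Step two: dose 24 h. Step three: isolate RNA, RT-PCR, 6-FAM label, HpaI digest, capillary electrophoresis. Fit bidirectionally to DMSO.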

A short description of assay [18]: ATG_PBREM_CIS: Attagene CIS-FACTORIAL HepG2 Assay for human Phenobarbital-responsive Enhancer Module (PBREM) (AID 2282955). The following applies: HepG2 PBREM cis-reporter, Attagene multiplexed transcription; actives raise or lower the signal. In short, it runs like this:
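Endogenous transcription factors in human liver HepG2 cells drive a PBREM cis-element reporter, whose transcript level after 24 h treatment is quantified by RT-PCR with capillary electrophoresis; activity fitted in both directions against DMSO.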

Assay [19] deals with Paired box protein Pax-6 (Homo sapiens) (UniProt P26367). Nature of the assay: ATG_Pax6_CIS: Attagene CIS-FACTORIAL HepG2 Assay for human Paired Box 6 (PAX6) (AID 2282956). Particulars: HepG2 CIS-FACTORIAL PAX6 reporter transcription, RNA readout; actives raise or lower the signal. An outline of the steps:
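HepG2 cells transiently transfected with cis-promoter-driven multiplexed reporter units sensing endogenous transcription factor activity; 24 h chemical exposure. Reporter mRNA quantified by RT-PCR, 6-FAM labelling, HpaI digestion and capillary electrophoresis; bidirectional fit versus DMSO baseline.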

By AC50 is commonly meant the midpoint of the concentration-response curve, whichever way the signal moves.

The structures appear in SMILES notation. Activity calls are given as the source filed them. Rule for the calls: active = hit-call score of the fitted dose curve at least 0.9, where 1 is the maximum; inactive = score below 0.9.

Chain of Heat shock factor protein 1 (Homo sapiens) (Q00613 whole entry, looked up): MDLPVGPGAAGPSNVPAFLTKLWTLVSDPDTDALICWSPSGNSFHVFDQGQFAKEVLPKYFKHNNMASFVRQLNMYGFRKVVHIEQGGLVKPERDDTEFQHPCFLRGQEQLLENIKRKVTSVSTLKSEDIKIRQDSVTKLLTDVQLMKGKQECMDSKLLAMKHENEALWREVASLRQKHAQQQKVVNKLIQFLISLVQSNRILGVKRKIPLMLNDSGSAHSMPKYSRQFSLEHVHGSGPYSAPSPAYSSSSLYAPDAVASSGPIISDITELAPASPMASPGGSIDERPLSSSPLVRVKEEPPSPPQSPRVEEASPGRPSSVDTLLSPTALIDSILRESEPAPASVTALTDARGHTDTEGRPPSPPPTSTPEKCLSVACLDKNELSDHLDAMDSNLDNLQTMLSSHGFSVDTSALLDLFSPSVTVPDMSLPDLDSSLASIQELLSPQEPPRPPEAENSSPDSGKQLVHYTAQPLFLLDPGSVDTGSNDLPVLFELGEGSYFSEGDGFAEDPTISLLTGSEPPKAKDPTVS
Chain of Transcription factor Sp1 (Homo sapiens) (P08047 whole entry, looked up): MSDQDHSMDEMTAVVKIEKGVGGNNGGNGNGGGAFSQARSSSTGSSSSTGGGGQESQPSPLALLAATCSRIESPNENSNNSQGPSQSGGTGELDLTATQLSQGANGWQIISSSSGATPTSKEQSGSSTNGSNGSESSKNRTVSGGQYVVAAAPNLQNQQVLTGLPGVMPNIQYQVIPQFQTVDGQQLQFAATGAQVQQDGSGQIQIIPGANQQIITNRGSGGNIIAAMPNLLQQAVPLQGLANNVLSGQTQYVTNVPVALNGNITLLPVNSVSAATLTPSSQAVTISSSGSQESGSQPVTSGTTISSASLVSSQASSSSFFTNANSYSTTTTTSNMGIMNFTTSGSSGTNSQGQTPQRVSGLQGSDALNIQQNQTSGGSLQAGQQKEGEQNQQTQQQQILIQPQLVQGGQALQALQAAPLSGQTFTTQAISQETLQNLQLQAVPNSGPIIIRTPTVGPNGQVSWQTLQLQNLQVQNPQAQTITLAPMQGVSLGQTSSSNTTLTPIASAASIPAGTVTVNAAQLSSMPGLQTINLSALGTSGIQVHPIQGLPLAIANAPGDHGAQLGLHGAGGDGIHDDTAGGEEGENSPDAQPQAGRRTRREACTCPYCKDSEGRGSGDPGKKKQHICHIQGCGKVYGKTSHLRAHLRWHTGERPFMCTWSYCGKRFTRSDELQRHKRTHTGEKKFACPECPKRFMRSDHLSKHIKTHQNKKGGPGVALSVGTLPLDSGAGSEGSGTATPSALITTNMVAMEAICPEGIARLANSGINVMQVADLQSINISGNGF
Chain of Hepatocyte nuclear factor 6 (Homo sapiens) (Q9UBC0 whole entry, looked up): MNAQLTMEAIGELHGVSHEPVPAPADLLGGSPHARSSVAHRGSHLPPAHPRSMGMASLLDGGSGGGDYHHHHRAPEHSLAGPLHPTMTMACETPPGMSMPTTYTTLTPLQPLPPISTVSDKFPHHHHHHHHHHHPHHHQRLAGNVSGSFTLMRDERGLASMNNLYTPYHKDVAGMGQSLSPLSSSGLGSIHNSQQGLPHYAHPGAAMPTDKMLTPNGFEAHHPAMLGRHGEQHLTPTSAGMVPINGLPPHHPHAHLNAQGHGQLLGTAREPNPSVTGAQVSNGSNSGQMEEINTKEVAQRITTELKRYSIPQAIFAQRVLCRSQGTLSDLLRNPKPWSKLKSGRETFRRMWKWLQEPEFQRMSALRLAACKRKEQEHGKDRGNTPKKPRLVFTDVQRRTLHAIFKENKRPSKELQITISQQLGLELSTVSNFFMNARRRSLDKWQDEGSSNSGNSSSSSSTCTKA
Chain of Hypoxia-inducible factor 1-alpha (Homo sapiens) (Q16665 whole entry, looked up, the tested form may be a part): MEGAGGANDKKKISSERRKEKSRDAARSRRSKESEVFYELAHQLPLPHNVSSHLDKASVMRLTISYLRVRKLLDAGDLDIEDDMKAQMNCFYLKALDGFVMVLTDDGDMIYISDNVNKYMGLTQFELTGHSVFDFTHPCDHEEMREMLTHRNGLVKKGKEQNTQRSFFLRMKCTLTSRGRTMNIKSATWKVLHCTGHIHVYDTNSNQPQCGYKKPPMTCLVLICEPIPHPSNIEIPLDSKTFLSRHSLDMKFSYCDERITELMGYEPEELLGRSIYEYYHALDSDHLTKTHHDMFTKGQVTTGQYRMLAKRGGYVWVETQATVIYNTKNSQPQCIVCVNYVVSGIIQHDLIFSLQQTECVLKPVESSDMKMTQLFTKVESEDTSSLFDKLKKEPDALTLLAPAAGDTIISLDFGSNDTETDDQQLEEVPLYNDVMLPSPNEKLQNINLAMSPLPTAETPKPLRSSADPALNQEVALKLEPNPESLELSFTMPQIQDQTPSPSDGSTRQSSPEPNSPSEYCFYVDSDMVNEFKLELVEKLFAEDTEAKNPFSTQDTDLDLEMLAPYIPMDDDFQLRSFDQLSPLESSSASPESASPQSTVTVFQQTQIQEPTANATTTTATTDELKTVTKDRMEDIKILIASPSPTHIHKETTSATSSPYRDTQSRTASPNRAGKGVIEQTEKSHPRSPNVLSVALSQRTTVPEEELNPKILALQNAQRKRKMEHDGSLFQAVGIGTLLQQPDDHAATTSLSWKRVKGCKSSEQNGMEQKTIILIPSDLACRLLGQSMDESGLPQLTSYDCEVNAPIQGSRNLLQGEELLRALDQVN
Chain of Signal transducer and activator of transcription 3 (Homo sapiens) (P40763 whole entry, looked up): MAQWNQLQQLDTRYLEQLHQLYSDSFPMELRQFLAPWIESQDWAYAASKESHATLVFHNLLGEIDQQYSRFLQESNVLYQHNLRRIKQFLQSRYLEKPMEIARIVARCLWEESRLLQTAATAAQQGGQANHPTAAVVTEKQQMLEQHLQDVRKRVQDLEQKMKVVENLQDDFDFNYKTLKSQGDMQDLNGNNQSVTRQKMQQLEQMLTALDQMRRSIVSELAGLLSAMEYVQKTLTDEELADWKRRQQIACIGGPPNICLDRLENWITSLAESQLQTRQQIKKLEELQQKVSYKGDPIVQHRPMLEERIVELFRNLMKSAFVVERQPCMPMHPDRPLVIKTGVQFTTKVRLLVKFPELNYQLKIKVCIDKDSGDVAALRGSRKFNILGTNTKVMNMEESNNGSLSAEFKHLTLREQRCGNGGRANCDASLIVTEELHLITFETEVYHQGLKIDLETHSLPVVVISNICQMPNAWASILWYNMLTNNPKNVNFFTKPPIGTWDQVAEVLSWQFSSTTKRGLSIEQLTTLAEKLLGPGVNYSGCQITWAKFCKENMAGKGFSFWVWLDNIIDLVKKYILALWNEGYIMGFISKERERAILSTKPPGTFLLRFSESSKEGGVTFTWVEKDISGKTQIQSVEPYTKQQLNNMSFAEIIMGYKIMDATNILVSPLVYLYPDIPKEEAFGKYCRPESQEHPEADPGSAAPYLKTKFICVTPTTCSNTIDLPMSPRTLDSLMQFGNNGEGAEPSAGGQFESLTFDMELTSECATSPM
Chain of Paired box protein Pax-6 (Homo sapiens) (P26367 whole entry, looked up): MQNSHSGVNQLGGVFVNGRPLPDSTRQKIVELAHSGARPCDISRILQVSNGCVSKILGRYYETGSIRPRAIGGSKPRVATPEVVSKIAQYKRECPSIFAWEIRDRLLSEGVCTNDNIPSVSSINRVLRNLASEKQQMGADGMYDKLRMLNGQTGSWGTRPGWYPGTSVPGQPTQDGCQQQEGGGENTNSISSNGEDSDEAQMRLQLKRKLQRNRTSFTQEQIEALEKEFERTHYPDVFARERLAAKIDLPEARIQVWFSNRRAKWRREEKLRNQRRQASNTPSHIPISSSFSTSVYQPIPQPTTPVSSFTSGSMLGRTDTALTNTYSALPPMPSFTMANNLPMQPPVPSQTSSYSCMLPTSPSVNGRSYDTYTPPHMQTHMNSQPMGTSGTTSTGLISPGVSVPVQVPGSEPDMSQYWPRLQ

For the compound `CC1CCC(C(C)CS)CC1S` (stereo unspecified), the AC50 was 55 µM (active) in assay [1]; 53.7 µM (active) in assay [5]; 46.8 µM (active) in assay [6]; 2.54 µM (active) in assay [8]; 52.9 µM (active) in [11]; 52.1 µM (active) in [12]. For the same compound, the AC50 in assay [16] is 49.4 µM (active). Further, the compound was called inactive in [2], in assay [3], in [4], in assay [7], in assay [9] and in assay [10]. Moreover, the outcome in assay [13], in assay [14] and in assay [15] was inactive.
Consider `Cc1ccc2ccccc2n1`, for which the call in assay [1], in assay [2], in [3], in [4], in [5] and in assay [6] was inactive. In addition, the outcome in assay [17], in assay [18], in assay [19], in [9], in [10] and in assay [11] was inactive. The compound was called inactive in assay [13], in assay [14] and in assay [16]. The AC50 in [8] is 58.9 µM (active).
For the compound `CCCCC[Si](OCC)(OCC)OCC`, the outcome in [1], in [2], in assay [3], in assay [4], in [5] and in assay [6] was inactive. The call in assay [7], in [17], in [19], in assay [9], in assay [10] and in assay [11] was inactive. The call in [12], in assay [13], in [14], in assay [15] and in [16] was inactive. In assay [8], the AC50 is 7.23 µM (active).
Take `C=CC(=O)OCCOCCOCC`: the compound was classed as inactive in assay [1], in [2], in [3], in assay [4], in [5] and in assay [6]. Besides, the outcome in [7], in assay [17], in assay [10], in assay [11], in assay [12] and in assay [13] was inactive. Besides, the call in [15] and in [16] was inactive. The AC50 in assay [8] is 27 µM (active).
As to `O=C(Cl)c1cccc(C(=O)Cl)c1`, the outcome in assay [1], in assay [2], in assay [3], in [4], in assay [5] and in assay [6] was inactive. For the same compound, the outcome in [7], in [19], in [10], in assay [11], in [12] and in assay [13] was inactive. Moreover, the call in assay [14], in [15] and in assay [16] was inactive. For the same compound, the AC50 in [8] is 27.5 µM (active).
Regarding `CC(=O)[O][Al][O]C(C)=O`, the call in [1], in assay [2], in [3], in assay [4], in assay [5] and in [6] was inactive. The outcome in [17], in assay [18], in assay [19], in assay [10], in [11] and in assay [12] was inactive. In addition, the outcome in assay [13], in [14] and in [15] was inactive. Besides, the AC50 in [8] is 6.49 µM (active).
Consider `[Ca+2]`, for which the call in assay [1], in assay [2], in [3], in assay [4], in [5] and in assay [6] was inactive. Further, the compound was called inactive in assay [7], in assay [17], in [19], in [8], in assay [9] and in assay [10]. Also, the outcome in assay [11], in assay [12], in assay [13], in assay [14], in assay [15] and in assay [16] was inactive.
`COCCCOc1ccnc(CS(=O)c2nc3ccccc3[nH]2)c1C` (stereo unspecified): the outcome in [1], in assay [2], in [3], in assay [4], in assay [5] and in assay [6] was inactive. For the same compound, the outcome in assay [18], in [19], in [10], in assay [11], in assay [13] and in assay [14] was inactive. Besides, the compound was called inactive in assay [15] and in assay [16]. Also, the AC50 is 152 µM (active) in [7] and 6.74 µM (active) in [8].

The values are drawn from PubChem BioAssay (EPA / NIEHS).
